Experimental data taken from PubChem BioAssay (Tox21).
Results filed as inconclusive are left out. Activity calls are given as the source filed them. Unless noted, calls come from the whole dose curve.

Experiments:
[1] = Nuclear factor erythroid 2-related factor 2/antioxidant responsive element (Nrf2/ARE) small molecule agonists: qHTS cell viability counter screen in human keratinocytes (AID 1919968; active = well fitted curve in the direction sought with a large enough effect in the repeat runs; an effect the other way counts as inactive or inconclusive; note: nearly all actives have a fitted effect of over 55% in size; note: potency is the fitted concentration of half-maximal effect)
Procedure, shortened: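 KeratinoSens HaCaT cells, 1,500/well, preincubated 5 h, then exposed to compounds in DMSO for 23 h at 37 C/5% CO2. Viability read as CellTiter-Fluor fluorescence after 1 h, in the same wells as the ARE-luciferase read.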

[2] = Nuclear factor erythroid 2-related factor 2/antioxidant responsive element (Nrf2/ARE) small molecule agonists: luciferase reporter gene qHTS assay in human keratinocytes (AID 1919969); note: nearly all actives have a fitted effect of over 35% in size; note: potency is the fitted concentration of half-maximal effect
[3] = target: Gonadotropin-releasing hormone receptor (Homo sapiens) (UniProt P30968); experiment: Human gonadotropin-releasing hormone receptor (GnRHR) small molecule agonists, calcium flux assay in GnRHR-HEK293 cells (AID 1920063); note: nearly all actives have a fitted effect of over 35% in size; note: potency is the fitted concentration of half-maximal effect
Procedure, shortened: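 HEK293 cells stably expressing human GnRHR were dye-loaded for 1 h at 37 C. Compound was added in agonist mode and fluorescence (Ex/Em 480/540) recorded kinetically for 3 min. Fifteen concentrations, triplicates.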

[4] = target: KiSS-1 receptor (Homo sapiens) (UniProt Q969F8); experiment: Human kisspeptin (KISS1R) small molecule agonists, calcium flux assay in KISS1R-HEK293 cells (AID 1920064; active = well fitted curve in the direction sought with a large enough effect in the repeat runs; an effect the other way counts as inactive or inconclusive; note: potency is the fitted concentration of half-maximal effect)
Procedure, shortened: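 HEK293 cells stably expressing human KISS1R were loaded with calcium dye for 1 h at 37 C, then given compound; fluorescence (Ex/Em 480/540) was read kinetically for 3 min. Fifteen concentrations, triplicate.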

[5] = G protein-coupled receptor (GPCR) small molecule agonists, calcium flux assay: HEK293 wild type cell line counter screen (AID 1920065)
Procedure, shortened: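 Wild-type HEK293 cells plated 18 h, loaded with calcium dye 1 h at 37 C, then compounds added in agonist mode (ATP as positive control). Kinetic fluorescence Ex/Em 480/540 recorded 3 min at 1 sec intervals; 15 concentrations, triplicate.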

[6] = p53 small molecule agonists, cell-based qHTS assay (AID 1963582; active = well fitted activation curve with a large enough effect in the signal ratio in the repeat runs, not every such curve was filed as active; the % refers to the signal ratio)
Procedure, shortened: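 p53RE-bla reporter cells, compounds added in DMSO after 5 h plating, incubated 16 h at 37 C. Beta-lactamase read via 2 h room-temperature LiveBLAzer B/G FRET substrate, fluorescence intensity.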

[7] = cAMP Responsive Elements (CRE) small molecule agonists, cell-based qHTS assay (AID 1963590)
Procedure, shortened: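 CRE-bla HEK 293T cells, 2,000/well in DMEM with 10% dialyzed FBS and 25 mM HEPES, pre-incubated 18 h at 37 C, then exposed to compound 3 h at 37 C. Beta-lactamase reporter read with LiveBLAzer B/G FRET substrate after 2 h at room temperature.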

[8] = cAMP Responsive Elements (CRE) small molecule antagonists, cell-based qHTS assay (AID 1963591; active = well fitted inhibition curve with a large enough effect in the signal ratio in the repeat runs, not every such curve was filed as active; the % refers to the signal ratio)
Procedure, shortened: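 CRE-bla HEK293T cells plated 18 h, then given compound plus NKH477 at 0.25 uM final for 3 h at 37C. Beta-lactamase reporter read with LiveBLAzer B/G FRET substrate after 2 h at room temperature.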

[9] = target: Beta-2 adrenergic receptor (Homo sapiens) (UniProt P07550); experiment: Adrenergic beta2 receptor (ADRB2) small molecule antagonists, cell-based qHTS assay (AID 1963592); note: nearly all actives have a fitted effect of over 50% in size; note: potency is the fitted concentration of half-maximal effect
Procedure, shortened: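 Cells (CHO, stable ADRB2 overexpression) incubated 18-20hr at 37C; compounds added from DMSO; agonist mix (1nM isoproterenol, 100uM IBMX, 25uM Ro-20-1724) added; 0.5hr RT; d2-cAMP and anti-cAMP-cryptate added; 1hr RT; 665/615 nm read.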

[10] = target: D(2) dopamine receptor (Homo sapiens) (UniProt P14416); experiment: Dopamine D2 receptor (DRD2) small molecule agonists, cell-based qHTS assay (AID 1963594); note: nearly all actives have a fitted effect of over 35% in size
Procedure, shortened: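 HEK293 cells stably expressing human DRD2, pre-treated with PDE inhibitor Ro20-1724 (0.1 mM final) and compound 10 min at room temperature, then stimulated with NKH477 (200nM […]) for 30 min. cAMP read by HTRF (665/620 nm).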

[11] = target: D(2) dopamine receptor (Homo sapiens) (UniProt P14416); experiment: Dopamine D2 receptor (DRD2) small molecule antagonists, cell-based qHTS assay (AID 1963595; active = well fitted inhibition curve with a large enough effect in the signal ratio in the repeat runs, with a control signal flat; the % refers to the signal ratio)
Procedure, shortened: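 Cells were plated and grown for 24 h at 37 °C. Ro20-1724 (0.1 mM final) went in first, then compound for 10 min. NKH477 (200 nM) with quinpirole (12 nM) followed for 30 min at RT, then HTRF detection reagents for 1 h.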

[12] = p53 small molecule agonists, cell-based qHTS assay with human liver microsomes: qHTS cell viability counter screen (AID 1963579); note: nearly all actives have a fitted effect of over 45% in size; note: potency is the fitted concentration of half-maximal effect
Procedure, shortened: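 After the 460/530 nm beta-lactamase read, CellTiter-Glo was added to the same wells and luminescence measured after 30 min at room temperature, giving viability of p53RE-bla cells treated 16 h with compounds plus microsomes and NADPH.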

[13] = p53 small molecule agonists, cell-based qHTS assay: qHTS cell viability counter screen (AID 1963581); note: nearly all actives have a fitted effect of over 45% in size; note: potency is the fitted concentration of half-maximal effect
Procedure, shortened: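 p53RE-bla HCT-116 cells, compounds added 5 h after plating and incubated 16 h at 37 C. Cytotoxicity measured in the same wells as intracellular ATP by CellTiter-Glo luminescence after 30 min at room temperature.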

[14] = target: 5-hydroxytryptamine receptor 2A (Homo sapiens) (UniProt P28223); experiment: 5-hydroxytryptamine receptor 2A (HTR2A) small molecule antagonists, cell-based qHTS assay (AID 1963586); note: nearly all actives have a fitted effect of over 45% in size
Procedure, shortened: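 Antagonist-mode intracellular calcium assay: DOI (4 nM) added after 5 min compound pre-incubation at room temperature to dye-loaded HTR2A-CHO cells. Fluorescence followed for 3 min, sampled every second.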

[15] = target: Muscarinic acetylcholine receptor M1 (Homo sapiens) (UniProt P11229); experiment: Cholinergic receptor muscarinic 1 (CHRM1) small molecule agonists, cell-based qHTS assay (AID 1963589); note: nearly all actives have a fitted effect of over 35% in size; note: potency is the fitted concentration of half-maximal effect
Procedure, shortened: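 CHO cells stably expressing human CHRM1 were loaded with calcium dye for 1 h at 37 C, then compound was added in agonist mode. Intracellular calcium fluorescence was followed kinetically at 1 s intervals. Fifteen concentrations were tested in three independent runs.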

[16] = p53 small molecule agonists, cell-based qHTS assay with rat liver microsomes (AID 1963578)
Procedure, shortened: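 Metabolic activation is supplied by rat liver microsomes with NADPH (each 0.5 mg/mL final). p53RE-bla cells incubate with compound 16 h at 37 C; reporter activity is measured by LiveBLAzer fluorescence.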

[17] = p53 small molecule agonists, cell-based qHTS assay with rat liver microsomes: qHTS cell viability counter screen (AID 1963580); note: nearly all actives have a fitted effect of over 45% in size
Procedure, shortened: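 p53RE-bla HCT-116 cells were exposed 16 h at 37 C to compounds with rat liver microsomes (0.5 mg/mL) and NADPH (0.5 mg/mL). Viability was measured in the same wells as ATP content by CellTiter-Glo luminescence.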

[18] = target: Beta-2 adrenergic receptor (Homo sapiens) (UniProt P07550); experiment: Adrenergic beta2 receptor (ADRB2) small molecule agonists, cell-based qHTS assay (AID 1963593);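 note: CHO cells stably overexpressing human ADRB2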
Procedure, shortened: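 CHO cells stably over-expressing ADRB2 were plated overnight at 37C, then dosed with compounds plus a stimulation mix containing 100uM IBMX and 25uM Ro-20-1724 for 0.5hr at room temperature. cAMP was measured by HTRF competition, 1hr.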

[19] = target: 5-hydroxytryptamine receptor 2A (Homo sapiens) (UniProt P28223); experiment: 5-hydroxytryptamine receptor 2A (HTR2A) small molecule agonists, cell-based qHTS assay (AID 1963587); note: nearly all actives have a fitted effect of over 30% in size; note: potency is the fitted concentration of half-maximal effect
Procedure, shortened: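 CHO cells stably expressing human HTR2A, plated 18 h, loaded with calcium dye 1 h at 37 C. Agonist mode: compounds added and intracellular calcium fluorescence recorded kinetically for 2 min at 1 sec intervals.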

[20] = target: Muscarinic acetylcholine receptor M1 (Homo sapiens) (UniProt P11229); experiment: Cholinergic receptor muscarinic 1 (CHRM1) small molecule antagonists, cell-based qHTS assay (AID 1963588); note: nearly all actives have a fitted effect of over 40% in size
Procedure, shortened: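 CHRM1-CHO calcium-flux assay, antagonist mode. Cells were seeded 18 h, dye-loaded 1 h at 37 C and given compound for 5 min at RT, then acetylcholine was added at 50nM. FDSS fluorescence was read 3 min; 15 concentrations, three runs.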

Measured: Potency

Sequence of 5-hydroxytryptamine receptor 2A (Homo sapiens) (P28223 whole entry, looked up): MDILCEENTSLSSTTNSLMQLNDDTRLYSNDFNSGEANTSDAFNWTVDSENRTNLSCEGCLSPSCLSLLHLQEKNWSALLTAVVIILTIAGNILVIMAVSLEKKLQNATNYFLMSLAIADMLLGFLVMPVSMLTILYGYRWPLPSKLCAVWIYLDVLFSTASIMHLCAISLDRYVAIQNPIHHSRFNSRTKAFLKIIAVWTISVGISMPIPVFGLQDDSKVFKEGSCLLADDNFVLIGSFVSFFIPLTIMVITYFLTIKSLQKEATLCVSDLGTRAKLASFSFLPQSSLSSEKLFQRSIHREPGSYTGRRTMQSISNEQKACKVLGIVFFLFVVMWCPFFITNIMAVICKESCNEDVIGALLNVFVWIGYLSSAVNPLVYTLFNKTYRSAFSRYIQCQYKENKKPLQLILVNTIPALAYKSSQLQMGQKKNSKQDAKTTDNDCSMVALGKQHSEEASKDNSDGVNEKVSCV
Sequence of Beta-2 adrenergic receptor (Homo sapiens) (P07550 whole entry, looked up): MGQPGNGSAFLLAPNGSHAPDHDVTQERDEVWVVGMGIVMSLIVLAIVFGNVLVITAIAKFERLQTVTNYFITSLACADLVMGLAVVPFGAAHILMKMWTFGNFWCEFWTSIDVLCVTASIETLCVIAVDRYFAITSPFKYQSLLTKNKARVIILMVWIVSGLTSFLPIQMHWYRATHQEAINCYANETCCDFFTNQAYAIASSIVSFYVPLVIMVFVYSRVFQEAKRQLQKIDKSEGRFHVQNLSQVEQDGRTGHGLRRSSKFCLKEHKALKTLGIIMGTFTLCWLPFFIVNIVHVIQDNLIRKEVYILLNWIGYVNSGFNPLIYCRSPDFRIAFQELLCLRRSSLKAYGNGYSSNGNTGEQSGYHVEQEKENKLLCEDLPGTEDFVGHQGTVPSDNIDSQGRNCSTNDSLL
Sequence of KiSS-1 receptor (Homo sapiens) (Q969F8 whole entry, looked up): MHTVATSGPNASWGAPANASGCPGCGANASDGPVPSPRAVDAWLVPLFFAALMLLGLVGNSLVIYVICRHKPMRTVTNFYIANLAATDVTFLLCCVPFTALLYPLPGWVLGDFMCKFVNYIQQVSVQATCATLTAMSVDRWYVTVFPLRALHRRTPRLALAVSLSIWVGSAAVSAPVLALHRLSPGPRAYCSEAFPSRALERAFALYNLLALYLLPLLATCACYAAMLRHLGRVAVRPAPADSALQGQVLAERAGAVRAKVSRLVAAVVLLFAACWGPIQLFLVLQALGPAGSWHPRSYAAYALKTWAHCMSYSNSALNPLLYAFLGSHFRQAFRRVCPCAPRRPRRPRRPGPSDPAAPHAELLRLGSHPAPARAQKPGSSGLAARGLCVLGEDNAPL
Sequence of Gonadotropin-releasing hormone receptor (Homo sapiens) (P30968 whole entry, looked up): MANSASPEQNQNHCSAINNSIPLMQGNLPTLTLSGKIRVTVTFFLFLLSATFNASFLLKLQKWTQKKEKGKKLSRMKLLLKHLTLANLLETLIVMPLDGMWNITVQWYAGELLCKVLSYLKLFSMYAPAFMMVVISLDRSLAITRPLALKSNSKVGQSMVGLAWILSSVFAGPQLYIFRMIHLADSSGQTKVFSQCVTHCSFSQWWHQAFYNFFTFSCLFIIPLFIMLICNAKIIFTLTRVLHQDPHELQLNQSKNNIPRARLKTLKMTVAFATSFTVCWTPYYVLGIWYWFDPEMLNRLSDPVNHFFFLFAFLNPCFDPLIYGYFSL
Sequence of Muscarinic acetylcholine receptor M1 (Homo sapiens) (P11229 whole entry, looked up): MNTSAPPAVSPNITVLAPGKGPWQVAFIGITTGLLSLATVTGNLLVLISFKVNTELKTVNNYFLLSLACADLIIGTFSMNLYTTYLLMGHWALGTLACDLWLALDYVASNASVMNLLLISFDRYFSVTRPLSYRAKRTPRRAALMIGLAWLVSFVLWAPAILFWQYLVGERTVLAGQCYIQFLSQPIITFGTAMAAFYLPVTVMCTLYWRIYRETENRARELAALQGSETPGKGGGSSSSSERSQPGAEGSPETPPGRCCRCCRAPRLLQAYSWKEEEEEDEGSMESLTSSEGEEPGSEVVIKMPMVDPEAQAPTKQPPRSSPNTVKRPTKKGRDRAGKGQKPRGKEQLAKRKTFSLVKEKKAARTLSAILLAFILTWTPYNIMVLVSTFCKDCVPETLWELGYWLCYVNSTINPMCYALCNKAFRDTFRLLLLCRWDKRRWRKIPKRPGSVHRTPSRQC
Sequence of D(2) dopamine receptor (Homo sapiens) (P14416 whole entry, looked up): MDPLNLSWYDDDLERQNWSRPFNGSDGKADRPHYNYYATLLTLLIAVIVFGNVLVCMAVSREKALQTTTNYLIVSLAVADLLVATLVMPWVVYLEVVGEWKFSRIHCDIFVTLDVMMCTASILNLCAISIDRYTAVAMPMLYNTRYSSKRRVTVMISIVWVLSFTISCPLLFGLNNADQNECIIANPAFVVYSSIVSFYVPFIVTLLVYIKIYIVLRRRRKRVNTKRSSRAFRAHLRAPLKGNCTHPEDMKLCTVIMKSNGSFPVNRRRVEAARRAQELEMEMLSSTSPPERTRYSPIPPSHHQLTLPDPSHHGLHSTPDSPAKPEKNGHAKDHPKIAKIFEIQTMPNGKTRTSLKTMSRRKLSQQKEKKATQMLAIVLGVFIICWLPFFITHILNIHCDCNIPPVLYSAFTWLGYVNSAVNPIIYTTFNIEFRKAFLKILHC

CC(C)NCC(O)COc1cccc2[nH]ccc12 (stereo unspecified)
inactive: [1] | [2] | [3] | [4] | [5] | [6] | [7] | [8] | [9] | [10] | [11]

O=[N+]([O-])c1cc(C2CCCCC2)c(O)c([N+](=O)[O-])c1
inactive: [4] | [14] | [15] | [11]
active: [1] 19.3 µM | [2] 13.6 µM | [3] 38.8 µM | [12] 20.4 µM | [13] 20.4 µM

CC1(C)O[C@@H]2C[C@H]3[C@@H]4CCC5=CC(=O)CC[C@]5(C)[C@@]4(F)[C@@H](O)C[C@]3(C)[C@]2(C(=O)CCl)O1
not listed: [5] | [8] | [11] | [14] | [15] | [19] | [20]
inactive: all other assays above

O=C(CCCN1CC=C(n2c(=O)[nH]c3ccccc32)CC1)c1ccc(F)cc1
inactive: [1] | [2] | [3] | [4] | [5] | [10]

CCN(CC)c1ccc2c(c1)Oc1cc(N(CC)CC)ccc1C21OC(=O)c2ccccc21
active: [1] 9.44 µM | [3] 19 µM | [4] 23.9 µM | [19] 21.3 µM | [15] 23.9 µM
not listed: [5] | [9] | [10] | [13] | [18] | [20]
inactive: all other assays above

CCCCCCCCCCCCCCC[C@H](O)[C@@H](N)CO
active: [19] 7.56 µM
not listed: [5] | [10]
inactive: all other assays above

Cc1ccc(NC=O)c(C)c1
not listed: [5] | [6] | [8] | [16]
inactive: all other assays above

c1ccccc1
not listed: [6] | [7] | [12] | [13] | [16] | [17] | [18]
inactive: all other assays above

O=C(Nc1cccc(C(F)(F)F)c1)c1cc(Br)cc(Br)c1O
inactive: [3] | [4] | [16] | [19] | [20] | [15] | [10]
active: [1] 7.7 µM | [2] 9.69 µM | [12] 9.13 µM | [9] 61.1 µM

O=C1OC(=O)c2cc(Oc3ccc4c(c3)C(=O)OC4=O)ccc21
not listed: [5] | [8] | [18]
inactive: all other assays above

CC(=O)Oc1cccc(C)c1
not listed: [5] | [12]
inactive: all other assays above

CO[C@@]1(NC(=O)Cc2cccs2)C(=O)N2C(C(=O)O)=C(COC(N)=O)CS[C@@H]21
not listed: [5] | [6] | [16]
inactive: all other assays above

Cc1c(-c2cccnc2)c2ccccc2n1CCCCC(=O)O
not listed: [5] | [7] | [8] | [11] | [13] | [15] | [18]
inactive: all other assays above

CC1=CC(=O)/C(=C(/C)O)C(=O)O1
not listed: [5] | [7] | [11] | [13] | [14] | [17] | [18]
inactive: all other assays above

C[C@@H]1C[C@H]2[C@@H]3C[C@H](F)C4=CC(=O)C(Cl)=C[C@]4(C)[C@@]3(F)[C@@H](O)C[C@]2(C)[C@@]1(O)C(=O)CO
not listed: [5] | [12] | [14] | [18]
inactive: all other assays above

O=[N+]([O-])c1ccc(O)cc1C(F)(F)F
active: [1] 30.6 µM | [2] 68.6 µM
not listed: [5] | [6] | [7] | [12] | [13] | [18] | [20]
inactive: all other assays above

CCNC(=O)/C=C/c1cccc(Br)c1
not listed: [5] | [14]
inactive: all other assays above
